In PubChem BioAssay (EPA / NIEHS):
The source made the active and inactive calls. How the source made its calls: active means hit-call score of the fitted dose curve at least 0.9, where 1 is the maximum; inactive means score below 0.9.

Columns and labels:
[1] = target: Paired box protein Pax-6 (Homo sapiens) (UniProt P26367); experiment: ATG_Pax6_CIS: Attagene CIS-FACTORIAL HepG2 Assay for human Paired Box 6 (PAX6) (AID 2282956); settings: HepG2 CIS-FACTORIAL PAX6 reporter transcription, RNA readout; actives raise or lower the signal
Outline: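 DMSO-referenced bidirectional fits of reporter mRNA fluorescence; HepG2 with transient cis-promoter MRTUs, 24 h post-dose, RT-PCR plus capillary electrophoresis detection.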

[2] = ATG_PXRE_CIS: Attagene CIS-FACTORIAL HepG2 Assay for human Pregnane X Receptor Element (PXRE) (AID 2282957); settings: HepG2 Attagene CIS-FACTORIAL PXRE reporter, mRNA; actives raise or lower the signal
Outline: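 Endogenous transcription factor activity in HepG2 was gauged through induction of reporter mRNA driven by a cis-regulating promoter element, sampled 24 h post-treatment. Activity was fitted in both directions against DMSO negative control.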

[3] = ATG_RORE_CIS: Attagene CIS-FACTORIAL HepG2 Assay for human RAR-related Orphan Receptor Element (RORE) (AID 2282959); settings: HepG2 Attagene cis-factorial RORE reporter, mRNA; actives raise or lower the signal
Outline: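 Transiently transfected HepG2 reporter cells were treated 24 h. Reporter transcripts were detected by RT-PCR and capillary electrophoresis, with bidirectional fitting against DMSO.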

[4] = ATG_Sox_CIS: Attagene CIS-FACTORIAL HepG2 Assay for human SRY-box transcription factor (SOX) (AID 2282960); settings: HepG2 Attagene cis-factorial SOX reporter, mRNA; actives raise or lower the signal
Outline: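 Gain- or loss-of-signal endpoint, fitted bidirectionally with DMSO as negative control. Based on reporter mRNA from transfected HepG2 cells harvested 24 h post-treatment and quantified via RT-PCR and capillary electrophoresis.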

[5] = target: Transcription factor Sp1 (Homo sapiens) (UniProt P08047); experiment: ATG_Sp1_CIS: Attagene CIS-FACTORIAL HepG2 Assay for human Specificity Protein 1 (Sp1) (AID 2282961); settings: HepG2 Sp1 cis-reporter transcription, actives raise or lower the signal
Outline: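 Endpoint reflects endogenous Sp1 transcriptional activity, not an exogenous fusion protein: HepG2 cells with transfected cis-regulated reporters, 24 h dosing, RT-PCR/capillary electrophoresis mRNA read-out, DMSO-normalised bidirectional fit.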

[6] = ATG_SREBP_CIS: Attagene CIS-FACTORIAL HepG2 Assay for human Sterol Regulatory Element Binding (SREBP) (AID 2282962); settings: HepG2 Attagene cis-factorial SREBP reporter, mRNA; actives raise or lower the signal
Outline: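 In this cis-format assay, HepG2 liver cells express reporters controlled by promoter elements responsive to native transcription factors. Exposure lasts 24 h; reporter mRNA fluorescence from capillary electrophoresis gives the signal, fitted bidirectionally against DMSO.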

[7] = target: Signal transducer and activator of transcription 3 (Homo sapiens) (UniProt P40763); experiment: ATG_STAT3_CIS: Attagene CIS-FACTORIAL HepG2 Assay for human Signal Transducer and Activator of Transcription 3 (STAT3) (AID 2282963); settings: HepG2, Attagene cis-factorial STAT3 reporter transcription; actives raise or lower the signal
Outline: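 HepG2, MRTU-transfected, 24 h dosing. RNA → RT → PCR → FAM label → HpaI → CE. Bidirectional fit vs DMSO.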

[8] = ATG_TA_CIS: Attagene CIS-FACTORIAL HepG2 Assay for human TA Basal Promoter (AID 2282964); settings: HepG2 Attagene CIS-factorial TA basal promoter reporter; actives raise or lower the signal
Outline: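 Background internal-marker endpoint from a 52-component HepG2 cis-reporter panel. Cells treated 24 h; reporter transcripts quantified via RT-PCR and CE fluorescence against DMSO baseline.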

[9] = ATG_TCF_b_cat_CIS: Attagene CIS-FACTORIAL HepG2 Assay for human T-Cell-Factor with beta-catenin (TCF/b-cat) (AID 2282965); settings: HepG2 TCF/beta-catenin cis-reporter transcription, actives raise or lower the signal
Outline: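 Using capillary electrophoresis as the read-out, labelled reporter cDNA fragments from transiently transfected HepG2 were sized and quantified. Exposure lasted 24 hours; activity in either direction was referenced to DMSO.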

[10] = ATG_PPRE_CIS: Attagene CIS-FACTORIAL HepG2 Assay for human Peroxisome Proliferator-activated Response Element (PPRE) (AID 2282958); settings: HepG2 PPRE cis-element reporter, Attagene transcription factor profiling; actives raise or lower the signal
Outline: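 Measured endpoint: PPRE-controlled reporter mRNA, detected by RT-PCR and capillary electrophoresis fluorescence, from transiently transfected HepG2 cells 24 h after dosing. Curves fitted in both directions using DMSO baseline.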

Measured: AC50

Sequence of Transcription factor Sp1 (Homo sapiens) (P08047 whole entry, looked up, the tested form may be a part): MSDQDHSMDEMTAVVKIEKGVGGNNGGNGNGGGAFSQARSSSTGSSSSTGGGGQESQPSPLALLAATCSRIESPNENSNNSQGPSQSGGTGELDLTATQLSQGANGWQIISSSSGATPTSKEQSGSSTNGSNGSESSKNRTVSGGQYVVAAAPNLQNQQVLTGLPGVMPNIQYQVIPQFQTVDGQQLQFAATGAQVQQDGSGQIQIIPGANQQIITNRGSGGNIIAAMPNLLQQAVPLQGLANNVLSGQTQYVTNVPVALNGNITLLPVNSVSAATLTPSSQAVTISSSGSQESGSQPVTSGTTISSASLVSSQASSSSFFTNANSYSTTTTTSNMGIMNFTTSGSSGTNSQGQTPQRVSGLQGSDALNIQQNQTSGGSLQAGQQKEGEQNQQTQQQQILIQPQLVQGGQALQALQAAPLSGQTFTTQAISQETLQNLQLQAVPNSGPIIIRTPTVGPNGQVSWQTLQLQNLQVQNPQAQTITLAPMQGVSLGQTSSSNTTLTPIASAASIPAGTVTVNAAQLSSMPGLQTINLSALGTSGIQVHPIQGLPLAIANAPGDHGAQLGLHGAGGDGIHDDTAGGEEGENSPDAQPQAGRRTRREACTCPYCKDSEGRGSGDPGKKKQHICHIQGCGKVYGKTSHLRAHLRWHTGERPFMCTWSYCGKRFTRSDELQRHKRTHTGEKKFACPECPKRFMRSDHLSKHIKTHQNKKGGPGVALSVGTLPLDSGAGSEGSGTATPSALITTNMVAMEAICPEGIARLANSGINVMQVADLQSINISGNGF
Sequence of Signal transducer and activator of transcription 3 (Homo sapiens) (P40763 whole entry, looked up): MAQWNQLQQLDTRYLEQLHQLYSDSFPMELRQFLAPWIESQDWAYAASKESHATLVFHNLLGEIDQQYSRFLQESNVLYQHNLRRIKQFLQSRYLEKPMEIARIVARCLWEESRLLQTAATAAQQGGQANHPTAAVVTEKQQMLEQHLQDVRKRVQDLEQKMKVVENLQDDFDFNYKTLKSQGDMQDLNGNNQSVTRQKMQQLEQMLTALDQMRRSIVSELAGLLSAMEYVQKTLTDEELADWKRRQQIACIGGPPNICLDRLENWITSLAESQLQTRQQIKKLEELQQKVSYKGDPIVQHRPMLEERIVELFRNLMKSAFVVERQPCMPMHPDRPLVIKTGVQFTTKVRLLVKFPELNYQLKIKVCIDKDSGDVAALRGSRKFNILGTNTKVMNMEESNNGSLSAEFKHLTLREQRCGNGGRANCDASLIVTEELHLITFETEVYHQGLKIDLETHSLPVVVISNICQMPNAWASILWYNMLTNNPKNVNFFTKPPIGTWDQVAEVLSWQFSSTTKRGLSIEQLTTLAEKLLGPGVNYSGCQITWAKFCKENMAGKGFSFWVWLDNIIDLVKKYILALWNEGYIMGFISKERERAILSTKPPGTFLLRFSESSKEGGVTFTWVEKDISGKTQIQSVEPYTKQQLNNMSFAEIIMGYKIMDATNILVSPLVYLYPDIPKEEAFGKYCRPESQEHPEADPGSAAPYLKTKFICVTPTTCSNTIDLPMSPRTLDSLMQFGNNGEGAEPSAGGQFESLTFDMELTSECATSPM
Sequence of Paired box protein Pax-6 (Homo sapiens) (P26367 whole entry, looked up): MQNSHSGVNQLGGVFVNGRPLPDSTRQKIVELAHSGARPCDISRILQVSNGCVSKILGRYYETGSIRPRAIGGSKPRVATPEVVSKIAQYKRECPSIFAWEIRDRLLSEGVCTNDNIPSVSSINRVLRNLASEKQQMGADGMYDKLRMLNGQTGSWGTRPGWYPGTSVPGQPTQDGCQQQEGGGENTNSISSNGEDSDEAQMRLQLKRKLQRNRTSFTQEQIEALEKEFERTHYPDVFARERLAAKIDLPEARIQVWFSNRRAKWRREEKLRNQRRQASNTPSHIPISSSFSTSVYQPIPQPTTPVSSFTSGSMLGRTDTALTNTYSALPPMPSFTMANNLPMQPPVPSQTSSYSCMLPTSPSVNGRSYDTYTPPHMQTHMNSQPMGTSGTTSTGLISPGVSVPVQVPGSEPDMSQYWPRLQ

CN(C[C@@H](CC[N+]12CCC(C3CCCCC3)(CC1)CC2)c1ccc(Cl)c(Cl)c1)C(=O)c1cc(C(F)(F)F)cc(C(F)(F)F)c1
inactive: [1] | [2] | [3] | [4] | [5] | [6] | [7] | [8] | [9]

Cc1cc(F)ccc1-c1cc(N2CC[C@@H](O)[C@H]2CO)ncc1N(C)C(=O)C(C)(C)c1cc(C(F)(F)F)cc(C(F)(F)F)c1
active: [2] 0.35 µM
inactive: [1] | [10] | [3] | [4] | [5] | [6] | [7] | [8] | [9]

Cc1ncc(CO)c(CO)c1O
inactive: [1] | [2] | [10] | [3] | [4] | [5] | [6] | [7] | [8] | [9]

Cc1occc1C(=O)Nc1ccc(C(=O)N2CCC(F)(F)/C(=C\C(=O)N3CCC(N4CCCCC4)CC3)c3ccccc32)cc1
active: [1] 34.5 µM | [2] 8.38 µM | [4] 42.3 µM | [5] 56 µM | [7] 62.6 µM
inactive: [6] | [8]

OCCO
inactive: [1] | [2] | [10] | [4] | [5] | [6] | [7] | [8] | [9]

C[C@]12CC[C@@H]3c4ccc(O)cc4CC[C@H]3[C@@H]1CCC2=O
inactive: [1] | [4] | [5] | [6] | [7] | [8] | [9]

CCN(Cc1cccnc1)C(=O)c1cccc(Cl)c1[C@]1(C)C(=O)N(Cc2ccc(OC)cc2OC)c2ccc(Cl)cc21
inactive: [10] | [4] | [5] | [7]
active: [1] 3.83 µM | [2] 0.143 µM | [3] 2.74 µM | [6] 3.23 µM | [8] 4.5 µM | [9] 5.44 µM

O=C(OCCCCCCOC(=O)c1ccccc1)c1ccccc1
inactive: [1] | [2] | [3] | [4] | [5] | [6] | [7] | [8]

COc1cc(C(=O)NC2CCN(C)CC2)ccc1Nc1ncc2c(n1)N(C1CCCC1)CC(F)(F)C(=O)N2C
active: [1] 3.75 µM | [2] 1.01 µM | [3] 3.55 µM | [5] 0.525 µM | [6] 1.56 µM | [9] 4.26 µM
inactive: [10] | [4] | [7] | [8]

Clc1ccccc1C(c1ccccc1)(c1ccccc1)n1ccnc1
inactive: [5] | [7] | [9]
active: [1] 11.1 µM | [2] 0.589 µM | [3] 11.1 µM | [4] 11.1 µM | [6] 3 µM | [8] 11.1 µM

CC(=O)N1CCN(c2ccc(OC[C@H]3CO[C@](Cn4ccnc4)(c4ccc(Cl)cc4Cl)O3)cc2)CC1
active: [1] 10 µM | [2] 0.942 µM | [3] 1.58 µM | [5] 49.9 µM | [6] 5.24 µM | [8] 4.84 µM | [9] 5.19 µM
inactive: [10] | [4] | [7]

Oc1ccccc1
inactive: [1] | [2] | [10] | [3] | [4] | [5] | [6] | [7] | [8] | [9]

O=C(O)c1ccccc1-n1cc(C(=O)O)c(=O)c2cc(Nc3c(F)cc(F)cc3Cl)c(Cl)cc21
active: [2] 62.3 µM
inactive: [1] | [10] | [3] | [4] | [5] | [6] | [7] | [8] | [9]

Clc1cc(Cl)c2c(c1)N=C1CCCCCN1C2
inactive: [1] | [10] | [3] | [4] | [5] | [6] | [7] | [8]
active: [2] 13.2 µM | [9] 83.4 µM

NCc1cccc(C2CCN(C(=O)c3ccc(C#Cc4ccccc4F)o3)CC2)c1
inactive: [2] | [4] | [5] | [7]
active: [1] 16.4 µM | [10] 2.77 µM | [3] 6.79 µM | [6] 8 µM | [8] 16.1 µM | [9] 17 µM

CC(C)(C)c1csc(-c2cc3cc(OCc4ccccc4CC(=O)O)ccc3o2)n1
active: [1] 7.32 µM | [10] 33.4 µM | [6] 6.91 µM | [8] 6.62 µM
inactive: [2] | [4] | [5] | [7] | [9]

CCCCCCCCCCCCO
inactive: [1] | [2] | [10] | [3] | [4] | [5] | [6] | [7] | [8] | [9]

O=C=NCCCCCCN=C=O
inactive: [1] | [2] | [10] | [3] | [4] | [5] | [6] | [7] | [8] | [9]

Cc1ccc2oc(CN(Cc3ccccc3)C(=O)Nc3c(F)cc(F)cc3F)c(-c3ccc(Cl)cc3)c2c1
inactive: [1] | [3] | [4] | [5] | [6] | [7] | [8]
active: [2] 0.63 µM

O=c1ccc2ccccc2o1
inactive: [1] | [2] | [3] | [4] | [5] | [6] | [7] | [8]
